# Data reported in PubChem BioAssay (Tox21).
# Results filed as inconclusive are left out. Calls of active or inactive are those of the source. Calls come from the whole dose curve; as a rule, active = well fitted activation curve with a large enough effect in the repeat runs; inconclusive = weak or mixed curves; inactive = flat fitted curve, though single readings scatter.
# Assay: Caspase-3/7 induction in HepG2 cells by small molecules, qHTS assay (AID 1346978); note: nearly all actives have a fitted effect of over 15% in size
# Settings: HepG2 caspase-3/7 activation, Caspase-Glo luminescence, 17 h; series mostly up to 92.4 µM; caspase activation: at the top concentration
# Excerpt: National Center for Advancing Translational Sciences [NCATS] NIH Chemical Genomics Center [NCGC] U.S. Environmental Protection Agency [EPA] National Institutes of Environmental Health Sciences [NIEHS] National Toxicology Program [NTP] Assay overview: Apoptosis is a process of programmed cell death and plays a central role in the development of multicellular organisms. It is a highly regulated process and induces cell death by activating caspases, which are the members of cysteine aspartic acid-specific protease (caspase) family. Caspases involved in apoptosis are classified by their mechanism of action as initiator caspases (caspase-2, -8, -9 and -10) and executioner caspases (caspase-3, -6, and -7). Inhibition of apoptosis results in number of cancers, autoimmune diseases, inflammatory diseases and viral infection. To identify small molecule compounds that induce apoptosis, a homogeneous, luminescent Caspase-Glo 3/7 assay was used. Wild type HepG2 cells were used to screen Tox21 libraries for identifying caspase-3/7 activity inducers.
# Assay Protocol Summary: HepG2 cells were dispensed at 2,000 per well in 5uL of culture medium into white solid bottom 1536-well plates (Corning Life Sciences, Corning, NY) using a Multidrop Combi (Thermo Scientific, Waltham, MA) dispenser. The assay plates were incubated at 37 C and 5% CO2 for 5hr, and then 23nL of compounds dissolved in DMSO and positive control were transferred using a Pintool station (Wako, San Diego, CA). The assay plates were incubated at 37C and 5% CO2 for 17hr. For caspase-3/7 activity read, 4uL of Caspase-Glo 3/7 reagent (Promega Corporation, Madison, WI) was added to each well of the assay plates using Flying Reagent Dispenser (FRD, Aurora Discovery, San Diego, CA) and incubated the assay plates at room temperature for 30min. The luminescence signal was quantified using a ViewLux plate reader (Perkin Elmer, Shelton, CT).
# % is set by controls: 0 for no effect and ±100 for the full control effect.
row,SMILES,caspase activation
1,Nc1nnc(-c2cccc(Cl)c2Cl)c(N)n1,-1.99% [at 42.5 µM] (inactive)
2,CCC(CC)CO,-0.196% (inactive)
3,CC(C)CC(C)CC(C)CC(C)COC(=O)c1ccccc1C(=O)OCC(C)CC(C)CC(C)CC(C)C (stereo not given),0.198% (inactive)
4,CCC(C)NC(N)=O (stereo not given),1.08% (inactive)
5,Brc1ccc(-c2ccccc2)cc1,0.154% (inactive)
6,CC(C)NCC(O)COc1ccc(COCCOC(C)C)cc1 (stereo not given),-0.013% [at 42.5 µM] (inactive)
7,OC[C@H](Cc1cccc(O)c1)[C@H](CO)Cc1cccc(O)c1,0.309% (inactive)
8,ClCCCl,0.46% (inactive)
9,COC(=O)CCc1ccc(OCC(O)CNC(C)C)cc1 (stereo not given),-1.25% [at 42.5 µM] (inactive)
10,CC(=O)NCCCCCC(=O)O,0.928% [at 42.5 µM] (inactive)
11,O=C(NCCN1CCOCC1)c1ccc(Cl)cc1,0.239% [at 42.5 µM] (inactive)
12,CC(C)c1ccc2cc(C(C)C)ccc2c1,-0.987% (inactive)
13,O=C(OCC(O)CO)c1ccccc1Nc1ccnc2c(C(F)(F)F)cccc12 (stereo not given),-2.37% [at 42.5 µM] (inactive)
14,CCNC(=O)C1CC(C)CCC1C(C)C (stereo not given),-1.2% (inactive)
15,O=C(OCc1ccccc1)C(=O)OCc1ccccc1,-0.24% (inactive)
16,Cc1cc(C(C)(C)C)c(O)c(C)c1CC1=NCCN1,0.0108% [at 42.5 µM] (inactive)
17,COCCc1ccc(OCC2CO2)cc1 (stereo not given),-0.981% [at 42.5 µM] (inactive)
18,CC(C)NCC(O)COc1cccc2[nH]ccc12 (stereo not given),0.067% [at 42.5 µM] (inactive)
19,CNS(=O)(=O)CCc1ccc2[nH]cc(C3CCN(C)CC3)c2c1,-1.2% [at 42.5 µM] (inactive)
20,CCOC(=O)/C=C/c1ccccc1,1.89% (inactive)

row,SMILES,caspase activation
1,CN(CCOc1ccc(NS(C)(=O)=O)cc1)CCc1ccc(NS(C)(=O)=O)cc1,-0.0397% [at 42.5 µM] (inactive)
2,BrCCCCCBr,-1.11% (inactive)
3,CC(C(=O)O)c1ccc2c(c1)CC(=O)c1ccccc1S2 (stereo not given),-0.214% [at 42.5 µM] (inactive)
4,O=Cc1ccc(Cl)c(Cl)c1,0.0492% (inactive)
5,O=P(O)(O)OP(=O)(O)O,-0.276% (inactive)
6,COc1ccc(-c2cc(=O)c3c(O)cc(O[C@@H]4O[C@H](CO[C@@H]5O[C@@H](C)[C@H](O)[C@@H](O)[C@H]5O)[C@@H](O)[C@H](O)[C@H]4O)cc3o2)cc1O,1.23% [at 42.5 µM] (inactive)
7,FC(F)(F)c1ccccc1-n1ccnc1,-1.81% [at 42.5 µM] (inactive)
8,O=S(=O)(O)c1ccc2cc(O)c(S(=O)(=O)O)cc2c1,-1.45% (inactive)
9,O=C(CS(=O)Cc1ccco1)NC/C=C\COc1cc(CN2CCCCC2)ccn1 (stereo not given),0.069% [at 42.5 µM] (inactive)
10,c1ccc2c(c1)ccc1c3ccccc3ccc21,2.45% [at 42.5 µM] (inactive)
11,C=Cc1ccccn1,-0.0979% (inactive)
12,Oc1ccccc1-c1nnco1,0.631% [at 42.5 µM] (inactive)
13,CC1(C)S[C@@H]2[C@H](N=CN3CCCCCC3)C(=O)N2[C@H]1C(=O)O,0.159% [at 42.5 µM] (inactive)
14,COc1ccc2c(c1)C(=O)N(CCc1ccc(S(=O)(=O)NC(=O)NC3CCCCC3)cc1)C(=O)C2(C)C,0.483% [at 42.5 µM] (inactive)
15,C[C@@H]1O[C@@H](O[C@@H]2[C@@H](O)[C@H](OCCc3ccc(O)c(O)c3)O[C@H](CO[C@@H]3O[C@H](CO)[C@@H](O)[C@H](O)[C@H]3O)[C@H]2OC(=O)/C=C/c2ccc(O)c(O)c2)[C@H](O)[C@H](O)[C@H]1O,-0.31% (inactive)
16,O=C1c2ccccc2C(=O)N1CCl,-2.54% (inactive)
17,C=C(C)C(=O)OCCNC(C)(C)C,-0.183% (inactive)
18,CCN(C)C(=O)Oc1cccc([C@H](C)N(C)C)c1,0.157% [at 42.5 µM] (inactive)
19,Oc1cn2c(n1)Nc1ccc(Cl)c(Cl)c1C2,0.135% [at 19 µM] (inactive)
20,NNc1nnc(NN)c2ccccc12,0.223% [at 42.5 µM] (inactive)
